Drawing on PubChem BioAssay (NCI), this text covers growth for 13 compounds.

Among the test systems are NCI-H23 lung; NCI-H226 lung; NCI-H322M lung; HOP-62 NSCLC; NCI-H460 lung; HOP-92 NSCLC; NCI-H522 lung; A549/ATCC NSCLC; 786-0 renal; COLO 205 colon.
Common to all, as to assay: NCI-60 one-dose screen, 48 h (100 = growth as untreated, 0 = no growth, -100 = all killed)
Details in all cases: 10 µM unless noted

About 83,000 compounds went through this panel and 20% of them were active in at least one assay; those are over-represented in the sample as a whole.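 Testing used 96-well plates and a 48-hour single-concentration exposure. Example: -40 means 40% of the starting cells died.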 A number with no mark means an inactive call. Active and inactive are the calls of the source. How the source made its calls: active means growth percent below 10; inactive means the rest.

`CC(OC(=O)Nc1cccc(Cl)c1)C(=O)O` (stereo not given): the growth with NCI-H23 lung is 97.9%; in the experiment on NCI-H226 lung it was 96.4%; in the experiment on NCI-H322M lung, 101%; in the experiment on HOP-62 NSCLC, 86.7%; with NCI-H460 lung it was 108%; in the experiment with HOP-92 NSCLC, 92.2%. Besides, the growth in the experiment on NCI-H522 lung was 80.9%; in the experiment with A549/ATCC NSCLC it was 99.1%; in the experiment on 786-0 renal it was 96%; in the experiment on COLO 205 colon, 113%.
As to `COc1ccc(/C=c2\c(=O)n(-c3ccccc3)c3nn4c(=O)c(=O)[nH]nc4n23)cc1`, the growth was 99.9% in the experiment on NCI-H23 lung; 92.8% in the experiment on NCI-H226 lung; 113% in the experiment with NCI-H322M lung; 102% in the experiment with HOP-62 NSCLC; 106% in the experiment with NCI-H460 lung; 100% in the experiment with HOP-92 NSCLC. For the same compound, the growth with NCI-H522 lung was 100%; with A549/ATCC NSCLC, 110%; with 786-0 renal, 108%; with COLO 205 colon it was 119%.
`CN1CCN(Cc2ccc(NC(=O)c3ccc(C#N)c(C#Cc4cnc(N)c5ncccc45)c3)cc2C(F)(F)F)CC1`: the growth is 96.8% in the experiment with NCI-H23 lung; 59.4% in the experiment on NCI-H226 lung; 96.7% in the experiment with NCI-H322M lung; 87.2% with HOP-62 NSCLC; 21.7% with NCI-H460 lung; 81.9% with HOP-92 NSCLC. Besides, the growth in the experiment on NCI-H522 lung is 98.4%; in the experiment with A549/ATCC NSCLC it was 90.6%; in the experiment with 786-0 renal it was -80.3% (active); with COLO 205 colon it was 77.7%.
With `CCOC(=O)c1ccc(NC(=O)NC2=NCCS2)cc1`, the growth in the experiment with NCI-H23 lung is 18.4%; in the experiment with NCI-H226 lung it was 13.5%; with NCI-H322M lung, 77.7%; in the experiment with HOP-62 NSCLC it was 35.7%; in the experiment with NCI-H460 lung it was 19.5%; in the experiment with HOP-92 NSCLC it was 73.6%. Moreover, the growth with NCI-H522 lung is 20.8%; in the experiment on A549/ATCC NSCLC it was 22.5%; with 786-0 renal, 33.8%; in the experiment on COLO 205 colon, 103%.
On to `Clc1ccc(-c2nc(Br)cn3ccnc23)cc1`, for which the growth was 85.5% in the experiment on NCI-H23 lung; 74.6% in the experiment with NCI-H226 lung; 93% in the experiment with NCI-H322M lung; 84.3% with HOP-62 NSCLC; 91.5% in the experiment on NCI-H460 lung; 53.6% with HOP-92 NSCLC. Further, the growth was 84.6% in the experiment on NCI-H522 lung, 104% in the experiment with A549/ATCC NSCLC, 97.7% in the experiment with 786-0 renal and 94.5% with COLO 205 colon.
Regarding `COc1c(B(O)O)cccc1-c1nc2c(F)cc3n[nH]c(C)c3c2c2c1CCCC2`, the growth in the experiment on NCI-H23 lung was 17.5%; in the experiment on NCI-H226 lung it was -0.685% (active); with NCI-H322M lung, 27.6%; with HOP-62 NSCLC it was 22%; with NCI-H460 lung, 11.7%; with HOP-92 NSCLC, 24.7%. Besides, the growth in the experiment with NCI-H522 lung was 9.41% (active); in the experiment on A549/ATCC NSCLC it was 9.82% (active); in the experiment with 786-0 renal, 19.8%; with COLO 205 colon, 15.6%.
`Cc1ccc(C2CC(c3cccs3)=NN2c2ccc(S(N)(=O)=O)cc2)s1` (stereo not given): the growth in the experiment on NCI-H23 lung is 107%; in the experiment on NCI-H226 lung, 89.8%; in the experiment on NCI-H322M lung it was 98%; in the experiment with HOP-62 NSCLC, 95.6%; with NCI-H460 lung, 88.8%; with HOP-92 NSCLC it was 75.2%. Besides, the growth with NCI-H522 lung is 63.2%; with A549/ATCC NSCLC, 71.2%; with 786-0 renal, 98.5%; in the experiment on COLO 205 colon, -75.1% (active).
Consider `CC(C)N1CCN(c2ccncc2S(=O)(=O)N2CCN(C)CC2)CC1`, for which the growth with NCI-H23 lung is 96.8%; in the experiment on NCI-H226 lung it was 89.7%; in the experiment on NCI-H322M lung it was 123%; with HOP-62 NSCLC, 106%; with NCI-H460 lung, 102%; with HOP-92 NSCLC it was 108%. In addition, the growth is 92.7% with NCI-H522 lung, 101% in the experiment with A549/ATCC NSCLC, 98.6% in the experiment on 786-0 renal and 105% in the experiment on COLO 205 colon.
Take `CCCN(CCC)CC(O)COc1ccccc1C(=O)Nc1ccccc1` (stereo not given): the growth with NCI-H23 lung was 90.9%; with NCI-H226 lung, 78.9%; in the experiment on NCI-H322M lung, 119%; in the experiment on HOP-62 NSCLC, 66.5%; in the experiment on NCI-H460 lung, 97.6%; in the experiment with HOP-92 NSCLC, 84.2%. The growth was 55.8% in the experiment on NCI-H522 lung, 40.4% in the experiment with A549/ATCC NSCLC, 88% in the experiment with 786-0 renal and 46.1% in the experiment with COLO 205 colon.
On to `CCCCCc1c(C)[nH]c(/C=C2\N=C(c3ccc[nH]3)C=C2CC)c1C`, for which the growth with NCI-H23 lung was -81% (active); in the experiment with NCI-H226 lung, -92.3% (active); in the experiment on NCI-H322M lung, -90.2% (active); in the experiment on HOP-62 NSCLC it was -72.2% (active); in the experiment on NCI-H460 lung it was -73.3% (active); in the experiment on HOP-92 NSCLC, -91.8% (active). In addition, the growth is -88.8% (active) in the experiment with NCI-H522 lung, -86.4% (active) in the experiment with A549/ATCC NSCLC, -93.6% (active) in the experiment on 786-0 renal and -87.7% (active) in the experiment on COLO 205 colon.
Consider `CN1CCN(Cc2ccc(NC(=O)c3cncc(C#Cc4ncc5cnccn45)c3)cc2C(F)(F)F)CC1`, for which the growth with NCI-H23 lung was 34.3%; in the experiment on NCI-H226 lung, -7.4% (active); with NCI-H322M lung it was 60.4%; in the experiment on HOP-62 NSCLC, 33.7%; with NCI-H460 lung, 52.6%; with HOP-92 NSCLC it was 11.2%. The growth was 58.3% in the experiment on NCI-H522 lung, 74.2% in the experiment on A549/ATCC NSCLC, 71.5% in the experiment on 786-0 renal and 17% in the experiment on COLO 205 colon.
For `O=C(Nc1ccc2[nH]c3ccccc3c2c1)c1ccccc1Cl`, the growth is 67.7% with NCI-H23 lung; 81.1% in the experiment with NCI-H226 lung; 56.4% in the experiment on NCI-H322M lung; 45.1% in the experiment with HOP-62 NSCLC; 22.5% in the experiment on NCI-H460 lung; 76.1% in the experiment on HOP-92 NSCLC. The growth in the experiment on NCI-H522 lung was 15.7%; in the experiment on A549/ATCC NSCLC, 40.5%; in the experiment on 786-0 renal it was 62.1%; in the experiment with COLO 205 colon it was 14%.
Turning to `COc1ccc(C2CC(c3cccc(Nc4ccnc5cc(Cl)ccc45)c3)=NN2c2ccc(Cl)cc2)cc1` (stereo not given), the growth with NCI-H23 lung is 84.4%; with NCI-H226 lung, 83.6%; in the experiment on NCI-H322M lung it was 72.4%; in the experiment on HOP-62 NSCLC, 88.7%; with NCI-H460 lung, 47.6%; in the experiment on HOP-92 NSCLC, 68.5%. Besides, the growth in the experiment with NCI-H522 lung is 90.4%; with A549/ATCC NSCLC it was 70.6%; in the experiment with 786-0 renal, 74.4%; in the experiment with COLO 205 colon, 73.9%.
